# Data from PubChem BioAssay AID588453 (National Center for Advancing Translational Sciences (NCATS), 2011).
# Screen size: about 390,000 compounds; about 4,000 (1%) were called active. Not shown: some 4% with an inconclusive outcome. Shown is part of a subset that was picked to be rich in actives. A call without a number means that no potency is given here. A number with no mark means an inactive call. Calls come from the whole dose curve; as a rule, active = well fitted inhibition curve with a large enough effect; inconclusive = small, poorly fitted or top-dose-only effect; inactive = no such curve, though single readings can be large or run the other way.
# Target: Thioredoxin reductase 1, cytoplasmic (Rattus norvegicus) (UniProt O89049)
# Experiment: qHTS Assay for Inhibitors of Mammalian Selenoprotein Thioredoxin Reductase 1 (TrxR1): qHTS; note: nearly all actives have a fitted effect of over 65% in size
# Conditions: recombinant rTrxR1, NADPH fluorescence consumption, selenite substrate; series mostly up to 114 µM
# From the text: The selenoprotein thioredoxin reductase (TrxR; EC 1.8.1.9) is a FAD containing homodimeric pyridine nucleotide-disulfide oxidoreductase with many cellular roles. Together with NADPH and its prime substrate thioredoxin (Trx), the enzyme forms the core of the Trx system. The mammalian Trx system exerts a wide spectrum of functions including redox regulation, antioxidant defense, regulation of transcription factors as well as support of cell growth and replication. Many of these functions involve the reduction of Trx, which may subsequently reduce a number of different substrates including ribonucleotide reductase, peroxiredoxins or NFkB. Mammalian TrxR itself also has a broad substrate specificity, reducing both protein and non-protein substrates, including low molecular weight compounds such as dehydroascorbate, lipoic acid, ubiquinone, and juglone. In addition, several drugs in clinical use for anticancer treatment are indeed known to target TrxR1.
# This BioAssay is a validation of an NADPH fluorescence-based, dual-purpose qHTS rTrxR1 assay designed to find potential inhibitors and substrates of rTrxR1. For this particular BioAssay, actives are potential inhibitors. See related BioAssay for substrate data deposition.
# NIH Molecular Libraries Probe Production Network [MLPCN]
# NIH Chemical Genomics Center [NCGC]
# Assay Provider: Elias Arner, Karolinska Institute
# Assay protocol: 2 uL of reagents (buffer in column 4 as negative control and 90 nM rTrxR1 in columns 1-3 and 5-48) were dispensed into Greiner black solid-bottom 1,536-well assay plates, followed by 1 uL of NADPH (400 uM final concentration) to each well. The plates were centrifuged at 1000 rpm for 15 seconds and subsequently incubated for 5 min at room temperature (~22 deg C) to allow for rTrxR1 reduction. Compounds (23 nL) were then transferred via Kalypsys pin tool equipped with 1536-pin array (10 nL slotted pins, V&P Scientific, San Diego, CA). In addition, a duplicate 2-fold serial dilution of the control compounds auranofin, a known gold-based TrxR1 inhibitor, and juglone (5-hydroxy-1,4-naphthoquinone), a natural TrxR1 substrate, were pin-transferred to columns 2 and 3, respectively. After incubation for 15 min at room temperature (~22 deg C), 1 uL of selenite (400 uM final concentration) were dispensed to each well. The plate was immediately transferred to a ViewLux high-throughput CCD imager (PerkinElmer), wherein kinetic measurements of NADPH fluorescence (Ex 340 nm, Em 450 nm) were acquired (8 minute kinetic read, see Table 1). Read 1 was utilized to assess the capacity of a compound to serve as an rTrxR1 substrate, i.e. a decrease in NADPH fluorescence compared to the no-compound background is an indication of a substrate behavior for that particular compound. For inhibitory activity of a compound, delta values, computed as the difference in fluorescence intensity between the first and last reads of an 8-minute time kinetic window, were used. All reagents were diluted in an assay buffer consisting of 50 mM Tris-HCl, pH 7.5, 2 mM EDTA, and 0.01% Tween-20.
# Throughout the screen, reagent bottle and all liquid lines were made light-tight to minimize reagent degradation. All screening operations were performed on a fully integrated robotic system (Kalypsys, San Diego, CA) containing one RX-130 and two RX-90 anthropomorphic robotic arms (Staubli, Duncan, SC). Library plates were screened starting from the lowest and proceeding to the highest concentration, and a 'double-pinning' step of the highest concentration was required to access higher concentrations of compounds. Vehicle-only plates, with DMSO being pin-transferred to the columns 5-48, were inserted uniformly at the beginning and the end of each library in order to monitor and record any shifts in the background, which can be affected by reagent dispensers or loss in enzyme activity over time. […]
# Potency is the fitted concentration of half-maximal effect.
# Chain of Thioredoxin reductase 1, cytoplasmic (Rattus norvegicus) (O89049 whole entry, looked up): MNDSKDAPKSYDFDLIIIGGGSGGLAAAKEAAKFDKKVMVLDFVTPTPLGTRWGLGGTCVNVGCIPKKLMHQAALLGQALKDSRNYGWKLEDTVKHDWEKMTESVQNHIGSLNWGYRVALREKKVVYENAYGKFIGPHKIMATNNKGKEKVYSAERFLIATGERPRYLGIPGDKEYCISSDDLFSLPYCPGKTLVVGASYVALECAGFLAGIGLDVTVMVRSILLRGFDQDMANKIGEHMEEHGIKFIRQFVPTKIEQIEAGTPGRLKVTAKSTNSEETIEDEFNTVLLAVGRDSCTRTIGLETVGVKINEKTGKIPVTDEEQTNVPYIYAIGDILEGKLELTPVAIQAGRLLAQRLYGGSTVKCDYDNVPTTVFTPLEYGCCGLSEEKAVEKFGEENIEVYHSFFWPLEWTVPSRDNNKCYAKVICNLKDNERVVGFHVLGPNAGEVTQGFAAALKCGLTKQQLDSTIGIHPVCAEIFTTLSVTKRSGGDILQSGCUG
row,Structure (SMILES),Potency
1,Cc1cc[n+](C2CCCCC2)cc1,inactive
2,O=C(CSc1nnc(-c2cccnc2)n1CCc1ccccc1)NCc1ccccc1,inactive
3,Cc1nn(C)c2c1c(C(F)(F)F)cc(=O)n2C(C)C(=O)NCc1ccc(Cl)cc1 (stereo not drawn),inactive
4,CC1CC2C3CCC4=CC(=O)C=C[C@]4(C)[C@@]3(F)[C@@H](O)C[C@]2(C)[C@@]1(O)C(=O)CO (stereo partly drawn),inactive
5,CN(C)c1cc2c(Nc3ccc4c(cnn4Cc4ccccc4)c3)ncnc2cn1,inactive
6,CCOC(=O)N1CCc2c(sc(NCc3cccc(F)c3)c2C(=O)Nc2ccccc2OCC)C1,inactive
7,COc1ccc(C(C)=O)cc1COC(=O)Cn1cnc2ccccc2c1=O,17.8 µM (active)
8,Cc1cccc(NC(=O)C2CCCN2S(=O)(=O)c2cccc3nsnc23)c1C (stereo not drawn),inactive
9,O=[N+]([O-])c1cc(-c2nc(-c3ccccc3)no2)ccc1NCc1ccco1,inactive
10,CCOC(=O)/C=C/C(=O)OCC(=O)NC(c1ccccc1)c1ccccc1,28.2 µM (active)
11,C/C=C\C=C\C(=O)N1CC2(CC(c3cccc(NC(=O)/C(C)=C\C)c3)=NO2)C[C@H]1C(N)=O (stereo partly drawn),50.1 µM (active)
12,CCOC(=O)Nc1ccc2c(c1)N(C(=O)CN1CCN3CCCC3C1)c1ccccc1CC2 (stereo not drawn),inactive
13,Cc1ccccc1OCC(=O)Nc1c(C(=O)Nc2ccccc2F)oc2ccccc12,inactive
14,Cc1ccc(-c2nc(CS(=O)(=O)CC(=O)NCc3ccccc3Cl)c(C)o2)cc1,inactive
15,N#C/C=C(/c1ccc(F)cc1)N1CCOCC1,inactive
16,CCOc1ccc(NC(=O)Cn2c(=O)n(CCCC(=O)NCc3ccc4c(c3)OCO4)c(=O)c3ccccc32)cc1,inactive
17,O=S(=O)(NCCCN1CCOCC1)c1ccc(F)c(Cl)c1,inactive
18,O=C(Nc1ccccc1C(F)(F)F)c1nc(S(=O)(=O)Cc2ccccc2F)ncc1Cl,2.82 µM (active)
19,C=Cc1ccc(Cn2c(C(=O)OC)cc3sc(C)cc32)cc1,inactive
20,COc1ccccc1N1CCN(C(=O)C2CCN(S(=O)(=O)c3c(C)noc3/C=C/c3ccc(C)cc3)CC2)CC1,inactive
21,COc1ccc(-c2nc3nc(C)cc(C)n3c2Nc2c(C)cccc2C)cc1,inactive
22,COCCNC(=O)Nc1ccc2nc(-c3ccco3)c(-c3ccco3)nc2c1,3.16 µM (active)
23,Cc1ccccc1-c1nc(CS(=O)(=O)CC(=O)Nc2cc(Cl)cc(Cl)c2)c(C)o1,inactive
24,OC[C@H]1O[C@@H](n2cnc3c(NC4CCCC4)ncnc32)[C@H](O)[C@H]1O,inactive

row,Structure (SMILES),Potency
1,COc1cc(NC(=O)CN2CCN(S(=O)(=O)c3ccc(Br)cc3)CC2)cc(OC)c1,inactive
2,Cc1ccccc1OCCC(=O)OCC(=O)NC(C)c1ccccc1 (stereo not drawn),inactive
3,Cc1ccc(Cl)cc1NC(=O)CCC(=O)N1CC(C)Sc2ccccc21 (stereo not drawn),inactive
4,Cc1cccc(NC(=O)CN2CCCN(S(=O)(=O)c3ccc(Br)s3)CC2)c1,12.6 µM (active)
5,COc1ccc(-c2nc(CS(=O)CC(=O)NCc3cccnc3)c(C)o2)cc1OC (stereo not drawn),inactive
6,N#Cc1cc2[nH]c(=O)c(=O)[nH]c2cc1[N+](=O)[O-],inactive
7,COc1ccccc1CN1CCNC(=O)C1CC(=O)N(C)CC1CCOCC1 (stereo not drawn),inactive
8,Cc1ccc(NS(=O)(=O)c2ccc3c(c2)CC(=O)N3)cc1Cl,inactive
9,NNc1cccc(C=Cc2ccccc2)cc1=O,17.8 µM (active)
10,NC(=O)CC[C@@H]1NC(=O)[C@@H]2CCCN2C(=O)c2cc([N+](=O)[O-])cc(F)c2NCCC[C@@H](C(N)=O)NC1=O,12.6 µM (active)
11,CCn1c(SC)nc(O)c(C(c2ccc(OC)c(O)c2)c2c(O)nc(SC)n(CC)c2=O)c1=O,50.1 µM (active)
12,CCOC(=O)c1ccc(NC(=O)c2c(NCc3cccc(OC)c3)sc3c2CCC3)cc1,inactive
13,Cn1cc(S(=O)(=O)N2CCCCCC2)cc1C(=O)N1CCN(c2ccc(F)cc2)CC1,inactive
14,CCn1c(SCC(=O)NNC(=O)c2ccc(OC)cc2)nnc1C(C)C,inactive
15,COC(=O)C1=C(C(=O)OC)[C@@H]2N(Cc3ccccc3)c3ccccc3[C@@]23C[C@@H](C(=O)OC)N(S(=O)(=O)c2ccc(C(F)(F)F)cc2)C3=N1,inactive
16,Cc1cccc(CNC(=O)c2cnc3sc(N4CCCCC4)nn3c2=O)c1,inactive
17,COc1ccc(S(=O)(=O)N/N=C\c2ccc(OC)c(COc3ccc(C)cc3[N+](=O)[O-])c2)cc1,inactive
18,Cc1ccc2nc(NC(=O)c3nc(SCc4ccccc4F)ncc3Cl)sc2c1,inactive
19,COc1ccccc1NC(=O)/C=C/C(N)=O,12.6 µM (active)
20,CCOc1n[nH]c(-c2ccccc2)n1,inactive
21,Oc1ccc(N2CCN(C(=S)NCc3ccccc3)CC2)cc1,inactive
22,O=C(NCC(c1cccnc1)N1CCc2ccccc21)c1cccc(C(F)(F)F)c1 (stereo not drawn),inactive
23,CCCN1CCC(=O)N(C(CSc2ccc(C)cc2)Cc2ccccc2)CC1 (stereo not drawn),inactive
24,Oc1ccc(Cn2cc[nH]c2=S)cc1,inactive
